The text below walks through data of PubChem BioAssay (Tox21).

Molecules are shown by their SMILES. Values without a mark were called inactive. Results filed as inconclusive are left out. Active and inactive are the calls of the source. Unless noted, calls come from the whole dose curve; as a rule, active = well fitted curve in the direction sought with a large enough effect in the repeat runs; inconclusive = weak or mixed curves; inactive = no such curve, though single readings can be large; an effect the other way counts as inactive or inconclusive.

Experiment [1] in a line: qHTS assay for small molecule agonists of the p53 signaling pathway (AID 651631; calls by dose curve; note: nearly all actives have a fitted effect of over 15% in size; note: potency is the fitted concentration of half-maximal effect). In outline:
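HCT-116 cells carrying a stable p53 response element–beta-lactamase reporter were plated, rested 5 h at 37 °C, then exposed to compound in DMSO for 16 h at 37 °C; reporter activity was read as FRET substrate fluorescence after 2 h at room temperature.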
A general note: Quantitative high-throughput screening tests each substance at several concentrations.

Experiment [2] can be described thus: qHTS assay for small molecules that induce genotoxicity in human embryonic kidney cells expressing luciferase-tagged ATAD5 (AID 651632). Note: nearly all actives have a fitted effect of over 15% in size. The method, boiled down: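 A rise in luciferase signal from ATAD5-tagged HEK293T cells marks genetic stress. Cells were exposed to compounds for 16 hr at 37C, 5% CO2, then luciferase was quantified after a 30 min room-temperature incubation with Amplite.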

Experiment [3] in a line: qHTS assay for small molecule agonists of the p53 signaling pathway - cell viability (AID 651633; calls by dose curve; note: nearly all actives have a fitted effect of over 30% in size; note: potency is the fitted concentration of half-maximal effect). The method, boiled down: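 p53RE-bla cells were treated with compound for 16 hours at 37 C. Cytotoxicity was then measured as CellTiter-Glo luminescence after 30 min at room temperature.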
Experiment [4] is described as follows: qHTS assay for small molecules that induce genotoxicity in human embryonic kidney cells expressing luciferase-tagged ATAD5 - cell viability (AID 651634; calls by dose curve; note: nearly all actives have a fitted effect of over 25% in size; note: potency is the fitted concentration of half-maximal effect). The method, boiled down:
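Cytotoxicity counter-readout: after 15.5 hr compound treatment at 37C, live-cell protease activity in ATAD5-luciferase HEK293T cells measured by CellTiter-Fluor fluorescence, 30 min development at 37C.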

Experiment [5] is described as follows: qHTS assay for small molecule disruptors of the mitochondrial membrane potential - cell viability (AID 720634; calls by dose curve;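 note: human HepG2 liver cancer cells; series mostly up to about 83 µM; nearly all actives have a fitted effect of over 20% in size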). In outline:
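Cytotoxicity was quantified from ATP content by CellTiter-Glo luminescence in the same wells as the MMP dye read-out. HepG2 (2,000 cells/well) were plated overnight and exposed to compounds for 1 hr at 37 C.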

Experiment [6] can be described thus: qHTS assay to test for compound auto fluorescence at 590 nm (red) in HepG2 cells (AID 720674). The method, boiled down:
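HepG2 cells, 2,000 per well in MEM with 10% FBS, attached overnight at 37 C, then got 23 nL compound or DMSO. After 1 hr at 37 C, 5% CO2, red fluorescence was read at 540/590 nm against Rose Bengal sodium as reference.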

Experiment [7] can be described thus: qHTS assay to test for compound auto fluorescence at 460 nm (blue) in HEK293 cells (AID 720678). In outline: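 HEK293 cells (2,000/well, medium with 10% dialyzed FBS) attached 4-5 hr, then exposed to compound overnight at 37C, 5% CO2. Blue fluorescence read at 405/460 nm, with triamterene as reference fluorophore.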
Experiment [8] is described as follows: qHTS assay to test for compound auto fluorescence at 590 nm (red) in HEK293 cells (AID 720679). In outline: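 HEK293 cells (2,000/well, 10% dialyzed FBS) attached 4-5 hr, then dosed with compound or DMSO and incubated overnight at 37C, 5% CO2. Red fluorescence read at 540/590 nm, Rose Bengal sodium as reference fluorophore.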
The nature of experiment [9]: qHTS assay to test for compound auto fluorescence at 535 nm (green) in HepG2 cells (AID 720675).
Experiment [10] is described as follows: qHTS assay for small molecule disruptors of the mitochondrial membrane potential (AID 720635). Note: potency is the fitted concentration of half-maximal effect. The method, boiled down: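 HepG2 cells exposed to compound 1 hr at 37C, then Mito-MPS dye 30 min. Ratio read of aggregate (540/590 nm) versus monomer (490/535 nm) fluorescence.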
% is set by controls: 0 for no effect and ±100 for the full control effect.

For `O=C(Cn1ccnc1[N+](=O)[O-])NCCO`, the Potency entry in experiment [1], in experiment [2], in [3], in experiment [4], in experiment [5] and in [7] was “inactive” in each case. The call in experiment [6] and in experiment [8] was inactive.

For `COc1cc(N)c(Cl)cc1C(=O)NC1CCN(CCCOc2ccc(F)cc2)CC1OC` (stereo not given), the Potency result in experiment [1], in experiment [2], in [3], in experiment [4] and in [5] was “inactive” throughout. In addition, the fluorescence, % of fluorescein control in experiment [9] is -0.0882% [at 18.6 µM]. Besides, the fluorescence, % of triamterene in experiment [7] was -0.493% [at 18.6 µM]. Further, the fluorescence, % of fluorescent control in [8] was 0.102% [at 18.6 µM].

Turning to `C(=C\c1ccccc1)/c1ccccc1`, the Potency entry in experiment [1], in experiment [2], in [3], in experiment [4], in experiment [5] and in experiment [7] was “inactive” throughout. In addition, the call in [6], in [9] and in [8] was inactive.

In the case of `N#[N+]c1ccc2c(S(=O)(=O)[O-])cccc2c1O`, the Potency entry in experiment [1], in [2], in experiment [3], in experiment [4], in [5] and in experiment [7] was “inactive” each time. The call in experiment [6], in experiment [9] and in experiment [8] was inactive.

Take `C[C@@H](O[C@H]1OCCN(Cc2n[nH]c(=O)[nH]2)[C@H]1c1ccc(F)cc1)c1cc(C(F)(F)F)cc(C(F)(F)F)c1`: the Potency in [1] was 29.8 µM (active); in experiment [3] it was 23.7 µM (active); in experiment [4], 23.7 µM (active). In addition, the Potency entry in experiment [2] and in experiment [5] was “inactive” in each case. The compound was called inactive in experiment [6], in experiment [9] and in experiment [8].

Regarding `CCCCCCCCCCC(=O)O`, the Potency entry in experiment [1], in [2], in [3], in experiment [4] and in experiment [5] was “inactive” each time. In addition, the compound was classed as inactive in [6], in experiment [9] and in experiment [8].

Take `CC(C)=CCC/C(C)=C/CC/C(C)=C/CCC(=O)OC/C=C(\C)CCC=C(C)C`: the Potency result in experiment [1], in [2], in experiment [3], in experiment [4] and in experiment [5] was “inactive” each time. Moreover, the result in experiment [6], in experiment [9] and in [8] was inactive.

Take `Oc1cccc(O)c1O`: the Potency entry in [1], in experiment [2], in experiment [3], in [4], in experiment [5] and in [7] was “inactive” throughout. Moreover, the call in experiment [6], in [9] and in [8] was inactive.

As to `CCCCOc1ccc(OCCCN2CCOCC2)cc1`, the Potency result in experiment [1], in experiment [2], in experiment [3], in [4] and in experiment [5] was “inactive” each time. Besides, the fluorescence, relative to Rose Bengal in experiment [6] is -0.141% [at 18.6 µM]. Also, the fluorescence, % of fluorescein control in experiment [9] is -0.0009% [at 18.6 µM]. Besides, in experiment [7], the fluorescence, % of triamterene is -0.0611% [at 18.6 µM]. Moreover, the fluorescence, % of fluorescent control in experiment [8] was -0.188% [at 18.6 µM].

For the compound `CC(C)COCC(CN(Cc1ccccc1)c1ccccc1)N1CCCC1` (stereo not given), the Potency was 13.3 µM (active) in experiment [1], 11.9 µM (active) in experiment [3] and 9.44 µM (active) in [4]. For the same compound, the Potency result in experiment [2] and in experiment [7] was “inactive” throughout. For the same compound, the call in [6], in experiment [9] and in [8] was inactive.

For the compound `CCC(C)COC(=O)CC(C)C` (stereo not given), the Potency entry in experiment [1], in experiment [2], in experiment [3], in [4], in experiment [5] and in experiment [7] was “inactive” in each case. Besides, the compound was called inactive in experiment [6], in experiment [9] and in [8].

As to `Cc1cc2c(OCC(CNC(C)(C)C)OC(=O)c3ccccc3)cccc2[nH]1` (stereo not given), the Potency entry in [1], in experiment [2], in experiment [3], in [4], in [5] and in experiment [7] was “inactive” throughout. Further, the outcome in experiment [6] and in experiment [8] was inactive.

With `C=Cc1ccc(S(=O)(=O)O)cc1`, the Potency entry in [1], in experiment [2], in experiment [3], in experiment [5], in experiment [10] and in [7] was “inactive” in each case. In addition, the call in experiment [6], in experiment [9] and in [8] was inactive.

Turning to `C1C[C@@H]2[C@H]3CC[C@H](C3)[C@@H]2C1`, the Potency entry in experiment [1], in experiment [2], in [3], in experiment [4], in [5] and in experiment [7] was “inactive” throughout. Besides, the result in experiment [6], in experiment [9] and in experiment [8] was inactive.

With `COc1ccccc1Oc1c(NS(=O)(=O)c2ccc(C(C)(C)C)cc2)nc(-c2ncccn2)nc1OCCO`, the Potency result in [1], in experiment [2], in experiment [3], in [4] and in experiment [5] was “inactive” each time. The compound was called inactive in [9] and in experiment [8].

Take `CC(=O)Nc1ccc(C)cc1C`: the Potency entry in experiment [1], in experiment [2], in experiment [3], in experiment [4], in experiment [5] and in experiment [7] was “inactive” in each case. In addition, the outcome in experiment [6] and in [8] was inactive.

Take `C=COCC(C)C`: the Potency result in [1], in experiment [2], in experiment [3], in [4], in experiment [5] and in experiment [7] was “inactive” in each case. Also, the outcome in experiment [6], in experiment [9] and in experiment [8] was inactive.

For `CCOC(=O)/C=C/C(=O)OCC`, the Potency entry in experiment [1], in experiment [2], in [3], in [4], in [5] and in [10] was “inactive” throughout. Moreover, the Potency result in [7] was “inactive”. Also, the outcome in experiment [9] and in experiment [8] was inactive.

For `CCOC(C)=O`, the Potency result in experiment [1], in [2], in experiment [3], in [4] and in experiment [5] was “inactive” each time. The outcome in [6], in [9] and in experiment [8] was inactive.

For the compound `O=C=Nc1cccc(C(F)(F)F)c1`, the Potency entry in [1], in experiment [2], in experiment [3] and in [4] was “inactive” each time. Further, the Potency in experiment [10] is 2.15 µM (active). The call in experiment [6], in experiment [9] and in experiment [8] was inactive.

Regarding `CC(C)=CC(=O)C=C(C)C`, the Potency result in experiment [1], in experiment [2], in experiment [3], in experiment [4], in experiment [5] and in experiment [7] was “inactive” throughout. For the same compound, the outcome in experiment [6], in [9] and in experiment [8] was inactive.

`CCn1cc(C(=O)O)c(=O)c2cc(F)c(N3CCNCC3)cc21`: the Potency entry in [1], in [2], in experiment [3], in experiment [4], in [5] and in [7] was “inactive” each time. The outcome in experiment [9] and in experiment [8] was inactive.

Turning to `C=C(C)CCCC(C)CCO` (stereo not given), the Potency entry in [1], in experiment [2], in experiment [3], in experiment [4], in experiment [5] and in experiment [7] was “inactive” in each case. Moreover, the compound was called inactive in experiment [8].

Turning to `Brc1cc2ccccc2c2ccccc12`, the Potency entry in experiment [1], in experiment [2], in [3], in experiment [4], in experiment [5] and in [7] was “inactive” in each case. Further, the compound was called inactive in experiment [6], in experiment [9] and in [8].

Consider `Cc1cscn1`, for which the Potency result in experiment [1], in experiment [2], in [3], in [4], in experiment [5] and in [7] was “inactive” throughout. Moreover, the compound was classed as inactive in experiment [6], in experiment [9] and in [8].
